In PubChem BioAssay (NCI):
About 83,000 compounds went through this panel and 20% of them were active in at least one assay; those are over-represented in the sample as a whole.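 Step 1: grow cells in 96-well plates. Step 2: add test compound at a single concentration. Step 3: incubate 48 h. Step 4: record percent growth.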 Calls of active or inactive are those of the source. Rule for the calls: active = growth percent below 10; inactive = the rest.

Assays:
Assay in all cases: NCI-60 one-dose screen, 48 h (100 = growth as untreated, 0 = no growth, -100 = all killed)
Conditions in all cases: 10 µM unless noted
HCT-15 colon = system: HCT-15 colon
HT29 colon = system: HT29 colon
SNB-75 CNS = system: SNB-75 CNS
SNB-19 CNS = system: SNB-19 CNS
U251 CNS = system: U251 CNS
PC-3 prostate = system: PC-3 prostate
SK-MEL-5 melanoma = system: SK-MEL-5 melanoma
UACC-62 melanoma = system: UACC-62 melanoma
LOX IMVI melanoma = system: LOX IMVI melanoma
SK-MEL-28 melanoma = system: SK-MEL-28 melanoma

Measured: growth

O=C1c2ccccc2-c2nnc(-c3ccc(Br)cc3)cc21
inactive: HCT-15 colon 59.8% | HT29 colon 82.5% | SNB-75 CNS 36.9% | SNB-19 CNS 87.1% | U251 CNS 28.8% | PC-3 prostate 51.3% | SK-MEL-5 melanoma 51.1% | UACC-62 melanoma 16% | SK-MEL-28 melanoma 13.8%
active: LOX IMVI melanoma 1.78%

CC(=O)Nc1ccc(Sc2ccc([N+](=O)[O-])o2)cc1
active: HCT-15 colon 2.17% | LOX IMVI melanoma 5.12% | SK-MEL-28 melanoma -8.34%
inactive: HT29 colon 26.4% | SNB-75 CNS 58.3% | SNB-19 CNS 118% | U251 CNS 31.9% | PC-3 prostate 58.9% | SK-MEL-5 melanoma 59.5%

Nc1nc(-c2ccnc(Cl)c2)nn1-c1nc2ccccc2s1
inactive: HCT-15 colon 101% | HT29 colon 112% | SNB-75 CNS 103% | SNB-19 CNS 98.9% | U251 CNS 107% | PC-3 prostate 102% | SK-MEL-5 melanoma 106% | UACC-62 melanoma 97% | LOX IMVI melanoma 102% | SK-MEL-28 melanoma 104%

COc1cccc2c(=O)c3c(sc12)c(NCCN(C)C)nc1ccccc13
inactive: HCT-15 colon 16.5% | SNB-19 CNS 36.6% | PC-3 prostate 23% | SK-MEL-5 melanoma 32.9% | UACC-62 melanoma 57% | SK-MEL-28 melanoma 43.9%
active: HT29 colon 3.18% | SNB-75 CNS -5.46% | U251 CNS -28.1% | LOX IMVI melanoma -2.57%

CCN(c1ccc(C(=O)N2CCN(c3ccccc3)CC2)cc1)S(C)(=O)=O
inactive: HCT-15 colon 104% | HT29 colon 97.7% | SNB-75 CNS 64.1% | SNB-19 CNS 100% | U251 CNS 105% | PC-3 prostate 101% | SK-MEL-5 melanoma 99.6% | UACC-62 melanoma 105% | LOX IMVI melanoma 100% | SK-MEL-28 melanoma 108%

COc1cc(/C=N/NC(=O)c2cnn3c2NC(c2ccccc2)C3)cc(OC)c1OC (stereo unspecified)
inactive: HCT-15 colon 37.7% | HT29 colon 20.5% | SNB-75 CNS 52.4% | SNB-19 CNS 66.2% | U251 CNS 66.9% | PC-3 prostate 56.2% | SK-MEL-5 melanoma 50.4% | LOX IMVI melanoma 61.3% | SK-MEL-28 melanoma 70.4%

CCN1CCN(c2nc3ccccc3c3c(=O)c4cc(F)ccc4sc23)CC1
inactive: HCT-15 colon 48.2% | HT29 colon 28% | SNB-75 CNS 39.7% | SNB-19 CNS 80.9% | U251 CNS 46.5% | PC-3 prostate 78% | SK-MEL-5 melanoma 82.8% | LOX IMVI melanoma 60.9% | SK-MEL-28 melanoma 78.2%

Cc1ccc2nc(NC(=O)CSC(=S)N3CCN(C)CC3)sc2c1
active: LOX IMVI melanoma -72.3%
inactive: HCT-15 colon 102% | HT29 colon 106% | SNB-75 CNS 90.8% | SNB-19 CNS 108% | U251 CNS 108% | PC-3 prostate 95.6% | SK-MEL-5 melanoma 107% | SK-MEL-28 melanoma 116%

CC(=O)N(CC(O)CO)c1c(I)c(C(=O)NCCO)c(I)c(C(=O)NCC(O)CO)c1I (stereo unspecified)
inactive: HCT-15 colon 96.4% | HT29 colon 99.9% | SNB-75 CNS 95.6% | SNB-19 CNS 106% | U251 CNS 100% | PC-3 prostate 81.3% | SK-MEL-5 melanoma 91.7% | UACC-62 melanoma 111% | SK-MEL-28 melanoma 112%

COc1cccc(C2C3=C(COC3=O)N(CCO)c3cc4c(cc32)CCC4)c1 (stereo unspecified)
active: HCT-15 colon 2.3% | HT29 colon -28.2% | SNB-75 CNS -19.2% | U251 CNS 2.42% | UACC-62 melanoma 8.14%
inactive: SNB-19 CNS 11.3% | PC-3 prostate 23.5% | LOX IMVI melanoma 14.8% | SK-MEL-28 melanoma 46.8%

O=S(=O)(/N=C1C=C/C(=N\S(=O)(=O)c2ccccc2)c2ccccc2\1)c1ccccc1
inactive: HCT-15 colon 106% | HT29 colon 118% | SNB-75 CNS 96.1% | SNB-19 CNS 116% | U251 CNS 92.6% | PC-3 prostate 79.6% | UACC-62 melanoma 104% | LOX IMVI melanoma 68.9% | SK-MEL-28 melanoma 101%

COc1cccc(Nc2nc(NCCO)c3ccccc3n2)c1
inactive: HCT-15 colon 88.6% | HT29 colon 100% | SNB-75 CNS 63.7% | SNB-19 CNS 76.9% | U251 CNS 73.7% | PC-3 prostate 24.4% | UACC-62 melanoma 67.1% | LOX IMVI melanoma 75% | SK-MEL-28 melanoma 91.7%

C=CC(=O)N1CC2(CCC(n3nc(-c4ccc(Oc5ccccc5)cc4)c4c(N)ncnc43)CC2)C1
active: HCT-15 colon -60.5% | HT29 colon -60.3% | SNB-75 CNS -69.5% | SNB-19 CNS -0.912% | U251 CNS -73.8% | PC-3 prostate -19.6% | UACC-62 melanoma -90.7% | LOX IMVI melanoma -65% | SK-MEL-28 melanoma -67.9%

CCOC(=O)c1c(-c2cc(OC)c(OC)c(OC)c2)csc1N
inactive: HCT-15 colon 66.9% | HT29 colon 71.9% | SNB-75 CNS 84.2% | SNB-19 CNS 108% | U251 CNS 97.2% | PC-3 prostate 88.6% | UACC-62 melanoma 88.6% | LOX IMVI melanoma 95.4% | SK-MEL-28 melanoma 91.1%

COc1ccc(OC)c(C2C(C#N)=C(N)Oc3cc(O)ccc32)c1 (stereo unspecified)
inactive: HCT-15 colon 94.4% | HT29 colon 95.4% | SNB-75 CNS 91.5% | SNB-19 CNS 102% | U251 CNS 99% | PC-3 prostate 95.5% | UACC-62 melanoma 91.9% | LOX IMVI melanoma 100% | SK-MEL-28 melanoma 103%

NC(=O)c1cc(I)ccc1NC(=O)COc1ccc(Cl)cc1Cl
inactive: HCT-15 colon 62.8% | HT29 colon 85.1% | SNB-75 CNS 113% | SNB-19 CNS 98.7% | U251 CNS 89.5% | PC-3 prostate 86.4% | UACC-62 melanoma 83.1% | LOX IMVI melanoma 93.3% | SK-MEL-28 melanoma 99.3%

O=C1C(N2CCOCC2)=Cc2cccc3cccc1c23
inactive: HCT-15 colon 92.6% | HT29 colon 92.4% | SNB-75 CNS 86.9% | SNB-19 CNS 92.4% | U251 CNS 92.8% | PC-3 prostate 95.4% | UACC-62 melanoma 91.2% | LOX IMVI melanoma 101% | SK-MEL-28 melanoma 97.5%

COc1cccc(C2CC(=O)Nc3cc4c(cc32)CCC4)c1OC (stereo unspecified)
active: HT29 colon 9.41%
inactive: HCT-15 colon 36.4% | SNB-75 CNS 35.3% | SNB-19 CNS 80.8% | U251 CNS 42.4% | PC-3 prostate 69.3% | UACC-62 melanoma 52.1% | LOX IMVI melanoma 59.6% | SK-MEL-28 melanoma 68.9%

NC(=O)c1cc(I)ccc1NC(=O)COc1ccccc1
inactive: HCT-15 colon 20.1% | SNB-75 CNS 30.8% | SNB-19 CNS 43.1% | U251 CNS 13.5% | PC-3 prostate 43.4% | UACC-62 melanoma 46% | LOX IMVI melanoma 52.1%
active: HT29 colon 7.08%

CC(=O)Nc1ccc(S(=O)(=O)N/N=C\c2ccc(Cl)c(Cl)c2)cc1
inactive: HCT-15 colon 118% | HT29 colon 102% | SNB-75 CNS 81.7% | SNB-19 CNS 103% | U251 CNS 95.5% | PC-3 prostate 83.6% | UACC-62 melanoma 99.2% | LOX IMVI melanoma 98.7% | SK-MEL-28 melanoma 115%

CC1(C)CC(=O)C2=C(C1)Nc1cc3c(cc1C2c1ccc(F)cc1)OCO3 (stereo unspecified)
inactive: HCT-15 colon 93.9% | HT29 colon 93.2% | SNB-75 CNS 77.3% | SNB-19 CNS 96.5% | U251 CNS 90.6% | PC-3 prostate 93.5% | UACC-62 melanoma 98.7% | LOX IMVI melanoma 99.1% | SK-MEL-28 melanoma 92.6%

COc1ccc(-c2csc3c2-n2cccc2C3=O)cc1O
inactive: HCT-15 colon 17.4% | HT29 colon 23.9% | SNB-75 CNS 46.5% | SNB-19 CNS 41.4% | PC-3 prostate 17.2% | UACC-62 melanoma 29.4% | LOX IMVI melanoma 22.5% | SK-MEL-28 melanoma 61.5%
active: U251 CNS 4.86%

COc1cc(C2CC(=O)Nc3c2ccc2ccccc32)cc(Br)c1OC (stereo unspecified)
active: HT29 colon -6.29% | SNB-75 CNS -18.6%
inactive: HCT-15 colon 27.9% | SNB-19 CNS 39% | U251 CNS 18.6% | PC-3 prostate 15.2% | UACC-62 melanoma 12.1% | LOX IMVI melanoma 25.1% | SK-MEL-28 melanoma 43.6%

COc1ccc(NS(=O)(=O)c2ccc(-c3cnc(C4CC4)o3)cc2)cc1
inactive: HCT-15 colon 29.7% | HT29 colon 19% | SNB-75 CNS 44.9% | SNB-19 CNS 67.8% | U251 CNS 56.5% | PC-3 prostate 67% | UACC-62 melanoma 49.4% | LOX IMVI melanoma 50.8%

Cc1c(C(=O)Nc2nc(-c3ccccc3)cs2)nnn1-c1cccc2ccccc12
inactive: HCT-15 colon 57.9% [50 µM] | HT29 colon 64.3% [50 µM] | SNB-75 CNS 80.6% [50 µM] | SNB-19 CNS 72.3% [50 µM] | U251 CNS 72.7% [50 µM] | PC-3 prostate 53.8% [50 µM] | UACC-62 melanoma 49.2% [50 µM] | LOX IMVI melanoma 43.4% [50 µM] | SK-MEL-28 melanoma 69.9% [50 µM]

Cn1c2ccc(Cl)cc2c2nn(C(=O)c3ccccc3)c(=O)nc21
inactive: HCT-15 colon 96.7% | HT29 colon 108% | SNB-75 CNS 88.3% | SNB-19 CNS 105% | U251 CNS 103% | PC-3 prostate 93.2% | UACC-62 melanoma 107% | LOX IMVI melanoma 98.1%

COC(=O)c1ccc(C(=O)Nc2ccccc2N)cc1
inactive: HCT-15 colon 83.9% | HT29 colon 86.9% | SNB-75 CNS 78.4% | SNB-19 CNS 85.6% | U251 CNS 72.1% | PC-3 prostate 65.3% | UACC-62 melanoma 61.2% | LOX IMVI melanoma 97.7% | SK-MEL-28 melanoma 94.6%

COc1cc(/C=C/C(=O)C2=C(/C=C/c3ccc(O)c(OC)c3)NC(=O)NC2c2ccc(O)c(OC)c2)ccc1O (stereo unspecified)
inactive: HCT-15 colon 97.4% | HT29 colon 54.1% | SNB-75 CNS 65.8% | SNB-19 CNS 96.5% | U251 CNS 86.3% | PC-3 prostate 76.7% | UACC-62 melanoma 94.2% | LOX IMVI melanoma 98.7% | SK-MEL-28 melanoma 103%

O=C(CCc1nnc2sc(-c3ccccc3)nn12)c1nc2ccccc2[nH]1
inactive: HCT-15 colon 98.5% | HT29 colon 62.1% | SNB-75 CNS 83.9% | SNB-19 CNS 104% | U251 CNS 88.7% | PC-3 prostate 85.7% | UACC-62 melanoma 102% | LOX IMVI melanoma 88.3% | SK-MEL-28 melanoma 103%

O=C(N/N=C(\CS(=O)(=O)c1ccccc1)c1cc2ccccc2oc1=O)c1ccccc1
inactive: HCT-15 colon 107% | HT29 colon 108% | SNB-75 CNS 93.2% | SNB-19 CNS 99.8% | U251 CNS 96.3% | PC-3 prostate 98.3% | UACC-62 melanoma 97.9% | LOX IMVI melanoma 96.6% | SK-MEL-28 melanoma 107%
